Drawing on PubChem BioAssay (NCI), this text covers growth for nine compounds.

The structures appear in SMILES notation. Where “and” joins values, the source holds several entries; their conditions need not be identical. Equal values may be shown once. About 83,000 compounds went through this panel and 20% of them were active in at least one assay; those are over-represented in the sample as a whole.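 48-hour exposure, single concentration, 96-well plates; percent growth endpoint where 0 means no net growth. Active: below 10.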 Calls of active or inactive are those of the source.

Some test systems named below: DU-145 prostate; K-562 leukemia; MALME-3M melanoma; MDA-MB-231 breast; RXF 393 renal; SF-268 CNS; SF-295 CNS; SF-539 CNS; UACC-257 melanoma; M14 melanoma.
Common to all, as to assay: NCI-60 one-dose screen, 48 h (100 = growth as untreated, 0 = no growth, -100 = all killed)
What all share (details): 10 µM unless noted

For the compound `Clc1nccc2c(-c3csc(-c4c[nH]c5ccc(Br)cc45)n3)c[nH]c12`, the growth is 29% (inactive) in the assay with DU-145 prostate; 3.99% (active) with K-562 leukemia; 8.43% (active) in the assay on MALME-3M melanoma; 14.4% (inactive) with MDA-MB-231 breast; -14.8% (active) in the assay on RXF 393 renal; 55.6% (inactive) in the assay with SF-268 CNS. For the same compound, the growth in the assay on SF-295 CNS is -10.3% (active); in the assay on SF-539 CNS, 15.3% (inactive); in the assay on UACC-257 melanoma it was -48.9% (active); with M14 melanoma it was -34.3% (active).

Turning to `O=c1oc2c(Br)cc(Br)cc2cc1-c1cc(-c2ccc(-c3cc(-c4cc5cc(Br)cc(Br)c5oc4=O)nc(-c4cc5cc(Br)cc(Br)c5oc4=O)c3)cc2)cc(-c2cc3cc(Br)cc(Br)c3oc2=O)n1`, the growth was 112% (inactive) in the assay on DU-145 prostate; 97.9% (inactive) in the assay on K-562 leukemia; 92.6% (inactive) in the assay with MALME-3M melanoma; 93.7% (inactive) in the assay on MDA-MB-231 breast; 119% (inactive) in the assay on RXF 393 renal; 105% (inactive) with SF-268 CNS. The growth with SF-295 CNS is 106% (inactive); with SF-539 CNS it was 107% (inactive); in the assay on UACC-257 melanoma, 109% (inactive); in the assay on M14 melanoma, 107% (inactive).

For the compound `O=C(O)c1ccccc1Cc1ccc(F)c2ccccc12`, the growth in the assay with DU-145 prostate is 90.6% (inactive) and 116% (inactive); with K-562 leukemia, 103% (inactive) and 98.4% (inactive); in the assay with MALME-3M melanoma, 102% (inactive) and 117% (inactive); in the assay on MDA-MB-231 breast, 115% (inactive) and 106% (inactive); with RXF 393 renal it was 107% (inactive) and 95.9% (inactive); in the assay on SF-268 CNS it was 102% (inactive) and 103% (inactive). In addition, the growth is 71.1% (inactive) and 103% (inactive) with SF-295 CNS; 117% (inactive) and 107% (inactive) in the assay on SF-539 CNS; 107% (inactive) and 98.8% (inactive) with UACC-257 melanoma; 129% (inactive) and 102% (inactive) in the assay on M14 melanoma.

Regarding `CN(C)c1ccc2nc3ccc(=O)cc-3sc2c1`, the growth in the assay on DU-145 prostate was 35.7% (inactive) and 51.2% (inactive); with K-562 leukemia, 20.4% (inactive) and 23% (inactive); in the assay with MALME-3M melanoma, 1.88% (active) and 22.1% (inactive); in the assay on MDA-MB-231 breast, 30.4% (inactive) and 43% (inactive); in the assay on RXF 393 renal it was 52.2% (inactive) and 82% (inactive); in the assay with SF-268 CNS, 52.9% (inactive) and 63% (inactive). The growth in the assay on SF-295 CNS was 6.09% (active) and -15.3% (active); in the assay with SF-539 CNS, 10.3% (inactive) and 1.75% (active); in the assay with UACC-257 melanoma, -21.8% (active) and 24.8% (inactive); in the assay on M14 melanoma, 9.73% (active) and 7.61% (active).

Regarding `Cc1nn(-c2nc(-c3cc4ccccc4oc3=O)cs2)c(C)c1N=Nc1ccccc1`, the growth in the assay on DU-145 prostate is 90.4% (inactive); in the assay with K-562 leukemia it was 93% (inactive); with MALME-3M melanoma it was 96.5% (inactive); with MDA-MB-231 breast, 87.8% (inactive); in the assay with RXF 393 renal it was 112% (inactive); in the assay with SF-268 CNS it was 105% (inactive). Also, the growth in the assay on SF-295 CNS is 104% (inactive); in the assay with SF-539 CNS, 102% (inactive); in the assay with UACC-257 melanoma it was 103% (inactive); with M14 melanoma it was 110% (inactive).

As to `COc1ccc(NC(=O)Nc2ccccc2CNc2nc(Nc3ccc(OCCN4CCCC4)cc3)ncc2Cl)cc1`, the growth in the assay with DU-145 prostate is 18% (inactive); with K-562 leukemia, 0.588% (active); with MALME-3M melanoma it was -63.7% (active); with MDA-MB-231 breast, -59.1% (active); with RXF 393 renal it was -75.6% (active); with SF-268 CNS, 35.8% (inactive). Further, the growth in the assay on SF-295 CNS is 11.1% (inactive); in the assay on SF-539 CNS, -84.2% (active); with UACC-257 melanoma it was -46.8% (active); in the assay on M14 melanoma, -75.6% (active).

On to `Nc1nc(N)c2c(n1)NC(c1cccc(Nc3ccnc4cc(C(F)(F)F)ccc34)c1)CC(c1ccc(F)cc1)=N2` (stereo not given), for which the growth was 63.8% (inactive) in the assay on DU-145 prostate; 9.19% (active) in the assay on K-562 leukemia; 53.2% (inactive) in the assay with MALME-3M melanoma; 44.8% (inactive) in the assay on MDA-MB-231 breast; 42.8% (inactive) in the assay with RXF 393 renal; 52.2% (inactive) with SF-268 CNS. The growth with SF-295 CNS is 49.2% (inactive); in the assay with SF-539 CNS it was 73.8% (inactive); in the assay on UACC-257 melanoma it was 74.8% (inactive); in the assay with M14 melanoma it was 27.7% (inactive).

Take `COc1ccc(/C=C(\C#N)c2cc3ccccc3[nH]2)cc1`: the growth was 31.1% (inactive) in the assay on DU-145 prostate; 11.4% (inactive) in the assay on K-562 leukemia; 52% (inactive) in the assay with MALME-3M melanoma; 51.9% (inactive) in the assay with MDA-MB-231 breast; 48% (inactive) in the assay with RXF 393 renal; 39.1% (inactive) in the assay with SF-268 CNS. In addition, the growth in the assay with SF-295 CNS is 35.7% (inactive); in the assay on SF-539 CNS it was 21.3% (inactive); in the assay with UACC-257 melanoma, 52.2% (inactive); in the assay on M14 melanoma it was 1.53% (active).

As for `COc1ccc(C/C(C)=C(\c2ccc(O)cc2)c2ccc(OCCCN(C)C)cc2)cc1`, the growth in the assay with DU-145 prostate was 101% (inactive); with K-562 leukemia, 70.4% (inactive); in the assay on MALME-3M melanoma it was 97.1% (inactive); with MDA-MB-231 breast it was 106% (inactive); in the assay with RXF 393 renal it was 89.5% (inactive); in the assay on SF-268 CNS, 88.1% (inactive). The growth in the assay with SF-295 CNS is 104% (inactive); with SF-539 CNS it was 107% (inactive); with UACC-257 melanoma it was 92.4% (inactive); in the assay with M14 melanoma, 99.4% (inactive).
